# Hits are enriched below; roughly 8% of the tested compounds scored in any of these assays.
# SW480 rereplic – inducers of DNA re-replication in SW480 colon cancer cells | AID 624297 | SW480 DNA re-replication, Hoechst DNA content imaging, 48 h | hit rate 1.8% among 340,000 | Potency, µM (top dose mostly 46.1 µM), hits mostly activators; further: nearly all actives have a fitted effect of over 55% in size
#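 Quantitative HTS format with DMSO vehicle controls; 48 hr drug incubation at 37 C, then 40 min Hoechst staining and scanning imager measurement at 405 nm excitation.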
# HT1080 IDH1KD tx – toxicity to HT-1080 IDH1 knockdown cells (counter line) | HT-1080 IDH1 knockdown viability, ATP luminescence, 48 h | Potency, µM (series often up to 46.1 µM), actives largely listed as cytotoxic | hit rate 2% among 360,000
#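 Assay cells: HT-1080 with IDH1 knockdown, 750 per well, RPMI/5% FBS. Exposure: 48 h at 37 °C following 2 h pre-incubation. Read: CellTiter-Glo luminescence; fitted concentration-response, curve class assigned.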
# MCF10A rereplic – DNA re-replication induction in MCF 10a cells; hit rate 2.9% among 350,000; MCF 10A DNA re-replication, Hoechst nuclear intensity, 48 h; Potency, µM (top dose mostly 46.1 µM), actives largely listed as activators; further: nearly all actives have a fitted effect of over 50% in size
# KB-3-1 cytotox – kills parental KB-3-1 adenocarcinoma cells; hit rate 1.4% among 400,000; KB-3-1 viability, CellTiter-Glo ATP luminescence, 72 h; Potency, µM (highest dose often 46.1 µM), usual class: cytotoxic; further: nearly all actives have a fitted effect of over 60% in size
#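 KB-3-1 cells, DMEM (no phenol red) + 10% FBS; compound by pin transfer, 72 h, 37 °C. Readout: CellTiter-Glo luminescence after 10 min. Data normalized, curve-fitted.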
# KB-V1 MDR tox – kills drug-selected multidrug resistant KB-V1 cells | KB-V1 MDR cells viability, CellTiter-Glo, 72 h | Potency, µM (doses to about 46.1 µM), usual class: cytotoxic | hit rate 3.4% among 400,000 | AID 1347076; further: nearly all actives have a fitted effect of over 60% in size
#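 KB-V1 cells (P-gp-expressing MDR subline of KB-3-1) in phenol-red-free DMEM with 10% FBS were exposed to library compounds over a concentration series for 72 h at 37 degrees C. Viability read by CellTiter-Glo luminescence; concentration-effect curves fitted after normalization.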
# HT1080-NT tox – kills 2HG-producing HT-1080-NT fibrosarcoma cells. Potency, µM (highest dose often 46.1 µM), actives largely listed as cytotoxic. hit rate 1.6% among 360,000. AID 686970. HT-1080-NT fibrosarcoma viability, CellTiter-Glo ATP luminescence, 48 h;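 further: NT is the 2HG producing partner of a matched IDH1 knockdown line; nearly all actives have a fitted effect of over 55% in size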
#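 Luminescent CellTiter-Glo readout after 48 hours of compound exposure at 37 degrees C defined viability of HT-1080-NT cells. Activity was normalized to DMSO wells and cell-free media wells; concentration-response curves were fitted and assigned curve classes.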
# A number is an active result; . = inactive; ? = inconclusive; / = no result shown; ! = not active in a repeat; [ ] = another dose, or the depositor's remark. The call rests on the fitted dose curve; in most records, active means well fitted curve in the direction sought with a large enough effect; inconclusive means small, poorly fitted or top-dose-only effect, or another doubt; inactive means no such curve, though single readings can be large; an effect the other way counts as inactive or inconclusive.
SMILES,SW480 rereplic,HT1080 IDH1KD tx,MCF10A rereplic,KB-3-1 cytotox,KB-V1 MDR tox,HT1080-NT tox
CCc1ccccc1NC(=O)CN(c1ccccc1OC)S(=O)(=O)c1ccc(C)cc1,/,/,/,.,.,/
Cn1c(=O)n(CC(=O)NCC2CCCO2)c(=O)c2c3c(sc21)COC(C)(C)C3 (configuration not stated),.,.,.,.,.,.
NC(=O)C1CCN(c2ncc(-c3ccc4c(c3)OCCO4)s2)CC1,/,/,/,.,.,/
CCc1ccc(C(=O)/C=C/c2ccc([N+](=O)[O-])o2)cc1,.[9.22 µM],.,8.91µM,?,?,.
Cc1cc(C)cc(OCC(=O)N(Cc2cccs2)C2CCS(=O)(=O)C2)c1 (configuration not stated),.,.,.,.,8.2µM,.
Clc1ccccc1OCCn1cnc2ccccc21,.,.,.,.,21µM,.
COC(=O)c1cc(=O)nc2sc3cc(OC)ccc3n12,.,.,.,.,.,.
Cc1ccc(C)c(N2CCN(C(=O)c3ccc(Cn4c(=S)[nH]c5ccc(N6CCOCC6)cc5c4=O)cc3)CC2)c1,.,.,5.8µM,.,.,.
COCCn1ccc(O)c(Cc2ccc(Cl)cc2)c1=O,.,.,.,.,.,.
COc1ccc([C@@]23Oc4cc(OC)cc(OC)c4[C@]2(O)[C@H](O)[C@H](C(=O)N(C)C)[C@H]3c2ccccc2)cc1,?,0.16µM,?,?,?,?
Nc1c(C(=O)Nc2ccc3c(c2)OCCO3)nnn1Cc1cccc(Br)c1,?,13µM,?,.,15µM,.
O=C(C[n+]1ccccc1Br)c1ccc2c(c1)CCCC2,/,/,/,?,.,/
CC(=O)Nc1cccc(C(=O)/C=C/c2ccc(C)cc2)c1,?,?,21µM,?,.,.
O=C1OCC2=C1C(c1ccc(F)cc1)c1cc3c(cc1N2)OCCO3 (configuration not stated),0.1µM,0.18µM,?,0.16µM,0.033µM,0.18µM
CC1CCN(C(c2ccc(F)cc2)c2sc3nc(-c4ccco4)nn3c2O)CC1 (configuration not stated),/,/,/,.,.,/
O=C(Cc1ccccc1Cl)Nc1cc(S(=O)(=O)N2CCOCC2)ccc1N1CCOCC1,.,.,.,.,16µM,.
Cc1cc(=O)oc2cc3c(cc12)OCCO3,.,.,.,.,.,.
COC(=O)C(CCSC)NC(=O)c1c(C)oc2ncn(CC(C)C)c(=O)c12 (configuration not stated),/,/,/,.,.,/
CC1(C)CC(=O)C(C=Nc2ccc(C(=O)c3ccccc3)cc2N=CC2=C(O)CC(C)(C)CC2=O)=C(O)C1,?,.,5.8µM,?,.,.
CC1CCN(S(=O)(=O)c2ccc3c(c2)N(CC(=O)NC(C)c2ccccc2)C(=O)CS3)CC1 (configuration not stated),/,/,/,.,.,/
CC(=O)Oc1ccc2ccccc2c1C(NC(=O)Cc1ccccc1)c1ccc(Cl)cc1 (configuration not stated),.,18µM,?,?,?,?
COc1cc(Cl)c(C)cc1NC(=O)c1cc2c(=O)oc3ccccc3c2s1,/,/,/,.,.,/
O=C(O)c1ccc(-c2nc(-c3ccccc3)c(-c3cccs3)[nH]2)cc1,.,.,.,.,.,.
COc1cc(C(=O)Nc2cccc(-c3nnc(-c4ccco4)o3)c2)ccc1OC(C)=O,.,.,?,.,21µM,.
O=C(COC(=O)c1cc(-c2ccccc2)nc2ccccc12)Nc1ccc2c(c1)OCO2,.,.,5.2µM,.,?,.
SMILES,SW480 rereplic,HT1080 IDH1KD tx,MCF10A rereplic,KB-3-1 cytotox,KB-V1 MDR tox,HT1080-NT tox
Cc1ccc(S(=O)(=O)n2cc(C=O)c3ccccc32)cc1,?,23.1µM,.,.,.,16.4µM
Cc1ccc(CNC(=O)c2cnn(-c3cccc(C)c3)c2C2CCN(C(=O)OC(C)(C)C)CC2)cc1,/,/,/,?,.,/
COc1ccc(OCCN2CCC(C(=O)NC(c3ccc(F)cc3)c3ccc4ccccc4n3)CC2)cc1 (configuration not stated),/,?,/,?,.,?
NNC(=O)c1ccc(C(=O)N(c2ccccc2)c2ccccc2)cc1,/,/,/,.,.,/
CCOc1ccccc1C1C(C#N)=C(N)N(N(C)C)C2=C1C(=O)CCC2 (configuration not stated),.,.,.,.,.,.
CCCn1c(SCc2nc(-c3ccc(OC)cc3OC)no2)nnc1-c1ccc(Cl)cc1,/,/,/,.,.,/
CS(=O)(=O)N1CCCC(C(=O)NC2CCCCCCC2)C1 (configuration not stated),.,.,23.1µM,.,?,.
Cc1ccc(NC(=O)c2cc(N(C)C)ccc2[P+](=O)O)cc1,?,.,11.6µM,.,.,.
CCN(Cc1ccccc1)C(c1cc2ccc(C)cc2[nH]c1=O)c1nnnn1CCOC (configuration not stated),.,.,.,.,14.6µM,.
CN(C)c1cccc2c1C(=O)c1ccccc1C2=O,.,.,.,.,?,.
Cc1nc(C(C)N(C)Cc2nc(-c3ccc4c(c3)OCO4)no2)c(C)s1 (configuration not stated),3.7µM,.,?,.,.,.
Cc1ccc(/C=C/C(=O)Nc2ccc([N+](=O)[O-])cc2)o1,.,.,.,.,.,.
Cc1ccc2c(c1)nnn2C1CCN(S(=O)(=O)c2ccc(C(=O)N3CC(C)CC(C)C3)cc2)CC1 (configuration not stated),.,.,.,16µM,?,.
Cc1ccc(Cn2nnc(C(=O)Nc3cccc(C)c3C)c2N)cc1,.,.,.,.,14.6µM,.
CC(=O)c1cccc(-c2ccnc3c2CC(C(=O)NCc2ccc(F)c(F)c2)O3)c1 (configuration not stated),/,?,/,5.2µM,?,?
COc1ccccc1NC(=O)C(=O)/C=C(\O)c1ccccc1,.,.,.,.,18µM,.
O=C(CSc1nnc(Cc2cccs2)n1-c1ccccc1)Nc1ccc2c(c1)OCCO2,.,.,.,.,.,.
CCOC(=O)c1ccc(NC(=O)CCc2c(C)nc3c(c(C)nn3C)c2C)cc1,/,/,/,.,.,/
CC(=O)Nc1ccccc1-c1nc2ccccc2n(CC(=O)Nc2cccc(C)c2C)c1=O,/,/,/,.,.,/
COc1cc(-c2nn3c(COc4ccccc4)nnc3s2)cc(OC)c1OC,.,.,.,.,5.2µM,.
O=C(Nc1cccc(Cl)c1)c1ccc(F)c(S(=O)(=O)N2CCN(c3ccccn3)CC2)c1,.,?,23µM!,?,?,.
COc1ccc(C(CC(=O)c2ccc(C)cc2)C(C#N)C#N)cc1OC (configuration not stated),?,23µM,21µM,?,?,21µM
COc1ccc(C2CC(=O)C3=C(C2)Nc2ncnn2C3c2ccccc2C)cc1 (configuration not stated),.,.,.,.,16µM,.
Cc1ccc(Cn2c(=N)n(CC(=O)c3ccc([N+](=O)[O-])cc3)c3ccccc32)cc1,?,.,9.2µM,18.4µM,14.6µM,.
Nc1nnc(CCCCCc2nnc(N)s2)s1,1.5µM,.,.,.,.,.
CCNC(=S)N(Cc1cc2c(C)ccc(C)c2[nH]c1=O)C1CCCC1,3.7µM,.,?,?,.,.
COc1cc(NC(=O)C23CC4CC(C2)CC(n2cnc([N+](=O)[O-])n2)(C4)C3)cc(OC)c1,?,.,.,?,20.6µM,.

# High-throughput results: PubChem, National Center for Advancing Translational Sciences (NCATS)
